We go through 11 molecules from PubChem BioAssay (Tox21).

The nature of assay [1]: qHTS assay to identify small molecule agonists of the RXR signaling pathway - cell viability counter screen (AID 1159529). Note: series mostly up to about 77 µM; nearly all actives have a fitted effect of over 50% in size. Summed up: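 RXR-alpha-UAS-bla HEK 293T cells in medium with 2% charcoal-stripped FBS were pre-incubated 5 hr, then compound-treated 16 hr at 37 C. Viability was read by CellTiter-Glo luminescence in the same wells as the beta-lactamase assay, with tetraoctyl ammonium bromide as positive control.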

Assay [2] is described as follows: qHTS assay to identify small molecule antagonists of the retinoid acid receptor (RAR) signaling pathway - cell viability counter screen (AID 1159551). Note: nearly all actives have a fitted effect of over 35% in size. Put shortly:
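Measured by luminescent ATP detection, viability reflects C3RL4 cells treated 6 h at 37 C with test chemicals in the presence of 1 uM (final) retinol.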
For orientation: Quantitative high-throughput screening tests each substance at several concentrations.

The nature of assay [3]: qHTS assay to identify small molecule agonists of the retinoic acid receptor (RAR) signaling pathway (AID 1159553). Put shortly:
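6 hr compound exposure (DMSO vehicle) of overnight-plated C3RL4 RARE-luc cells at 37 C; luminescence quantified after 30 min RT with luciferase reagent.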

Assay [4] in a line: qHTS assay to identify small molecule antagonists of the estrogen related receptor (ERR) signaling pathway from Tox21 library - cell viability counter screen (AID 1224834). Note: nearly all actives have a fitted effect of over 30% in size. Note: potency is the fitted concentration of half-maximal effect. Summed up: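 Seeded ERR cells were rested 6 h at 37 C/5% CO2 before compounds, positive and negative controls or DMSO were added. Incubation continued for 17.5 h, and viability was then quantified by CellTiter-Fluor fluorescence.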

Assay [5] concerns the target Luciferin 4-monooxygenase (Photinus pyralis) (UniProt P08659). The assay is described as follows: qHTS assay to identify small molecule inhibitors of firefly luciferase (AID 1224835). Note: series mostly up to about 120 µM; nearly all actives have a fitted effect of over 25% in size. Put shortly: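 Biochemical qHTS: compounds run as interplate titrations against purified firefly enzyme, with D-luciferin and ATP each at its KM concentration. Light output recorded by CCD imaging.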

Assay [6] in a line: qHTS assay to identify small molecule agonists of the constitutive androstane receptor (CAR) signaling pathway - cell viability counter screen (AID 1224836). Note: series mostly up to about 92 µM; nearly all actives have a fitted effect of over 45% in size. Summed up: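 HepG2 cells stably carrying hCAR and a CYP2B6-2.2kb reporter; 15-concentration compounds plus PK11195 (final 0.75 uM), 23 hr at 37 C/5% CO2. Viability read by CellTiter-Fluor fluorescence.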
Assay [7] in a line: qHTS assay to identify small molecule antagonists of the constitutive androstane receptor (CAR) signaling pathway - cell viability counter screen (AID 1224837). Note: series mostly up to about 92 µM; nearly all actives have a fitted effect of over 45% in size. Summed up: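 To flag cytotoxic false antagonists, HepG2 hCAR/CYP2B6-2.2kb cells were treated 23 hr with 15-concentration compound series and 50 nM CITCO at 37 C/5% CO2; CellTiter-Fluor fluorescence was the measured end point.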

In assay [8] the target is Nuclear receptor subfamily 1 group I member 3 (Homo sapiens) (UniProt Q14994). The assay is described as follows: qHTS assay to identify small molecule antagonists of the constitutive androstane receptor (CAR) signaling pathway (AID 1224838).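 Note: HepG2 cells stably expressing hCAR with CYP2B6 luciferase reporter stimulated by CITCO; nearly all actives have a fitted effect of over 40% in size.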 Note: potency is the fitted concentration of half-maximal effect. Put shortly:
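Human hepatoma HepG2 cells expressing hCAR and a CYP2B6 promoter (2.2 kb) luciferase construct; compound titration (15 points) with 50 nM CITCO final, 24 h at 37 C/5% CO2; luminescence via ONE-Glo after 30 min at room temperature.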

The nature of assay [9]: qHTS assay to identify small molecule antagonists of the estrogen related receptor signaling pathway with the pleiotropic PPARgamma coactivator (PGC) from Tox21 10K library - cell viability counter screen (AID 1224840; active = well fitted cell-killing curve with a large enough effect in the repeat runs, not every such curve was filed as active; note: nearly all actives have a fitted effect of over 40% in size). Summed up:
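Seeded PGC/ERR cells (2,000/well, 6 h, 37 C/5% CO2) get compound by pin tool; 17.5 h incubation at 37 C; CellTiter-Fluor added, 30 min, fluorescence measured.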

Assay [10] can be described thus: qHTS assay to identify small molecule agonists of the estrogen related receptor signaling pathway with the pleiotropic PPARgamma coactivator (PGC) from Tox21 10K library (AID 1224842). Note: nearly all actives have a fitted effect of over 15% in size. Summed up: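 PGC/ERR reporter cell line, 2,000 cells per well, incubated 6 h at 37 C before 23 nL compound in DMSO was added. After 18 h at 37 C, One-Glo luminescence read following 30 min at room temperature.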

The target in assay [11] is Thyrotropin receptor (Homo sapiens) (UniProt P16473). Nature of the assay: qHTS assay to identify small molecule agonists of the thyroid stimulating hormone receptor (TSHR) signaling pathway (AID 1224843; calls by dose curve; note: nearly all actives have a fitted effect of over 45% in size). Put shortly: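 Agonist-mode screen: TSHR HEK293 cells received test chemicals for half an hour at room temperature, then HTRF cAMP detection reagents for one hour prior to fluorescence measurement. Each chemical ran as a 15-concentration series, triplicated.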

Assay [12] can be described thus: qHTS assay to identify small molecule antagonists of the estrogen related receptor (ERR) signaling pathway - cell viability counter screen (AID 1224818).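 Note: series mostly up to about 46 µM; viability measured after 17.5 h of compound exposure.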 Summed up:
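Compounds dissolved in DMSO were applied to ERR cells seeded at 2,000 per well 6 h earlier. Cell viability followed 17.5 h later via 30-min CellTiter-Fluor fluorescence.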

Assay [13] concerns the target Nuclear receptor subfamily 1 group I member 3 (Homo sapiens) (UniProt Q14994). Nature of the assay: qHTS assay to identify small molecule agonists of the constitutive androstane receptor (CAR) signaling pathway (AID 1224839). For activation: series mostly up to about 92 µM. Note: nearly all actives have a fitted effect of over 15% in size. Note: potency is the fitted concentration of half-maximal effect. Summed up:
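HepG2 cells stably co-transfected with hCAR and a CYP2B6-2.2kb luciferase reporter; compounds at 15 concentrations with 0.75 uM PK11195 present. After 24 hr at 37 C, luciferase read by ONE-Glo luminescence.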

Assay [14] in a line: qHTS assay to identify small molecule antagonists of the estrogen related receptor signaling pathway with the pleiotropic PPARgamma coactivator (PGC) from Tox21 10K library (AID 1224841; call rule not given here; note: actives are mostly falling curves and most rising ones were filed inactive; nearly all actives have a fitted effect of over 50% in size; note: potency is the fitted concentration of half-maximal effect; for activity, negative = inhibition: series mostly up to about 92 µM). Summed up:
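Test chemicals dissolved in DMSO were applied to pre-incubated (6 h) PGC/ERR cells at 2,000 cells/well for an 18 h, 37 C treatment; reporter luminescence was then read using One-Glo.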

The nature of assay [15]: qHTS assay to identify small molecule antagonists of the retinoic acid receptor (RAR) signaling pathway (AID 1159552; note: nearly all actives have a fitted effect of over 50% in size). Put shortly:
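Retinol signaling pathway inhibitors screened in C3RL4 RARE-luciferase reporter cells seeded overnight at 37 C, then compounds added with 1 uM (final) retinol as pathway substrate. After 6 hr at 37 C, luciferase luminescence read after 30 min at room temperature.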

Results filed as inconclusive are left out. Unmarked numbers belong to inactive results. Calls of active or inactive are those of the source. Unless noted, calls come from the whole dose curve; as a rule, active = well fitted curve in the direction sought with a large enough effect in the repeat runs; inconclusive = weak or mixed curves; inactive = no such curve, though single readings can be large; an effect the other way counts as inactive or inconclusive.
% is set by controls: 0 for no effect and ±100 for the full control effect.

Sequence of Luciferin 4-monooxygenase (Photinus pyralis) (P08659 whole entry, looked up): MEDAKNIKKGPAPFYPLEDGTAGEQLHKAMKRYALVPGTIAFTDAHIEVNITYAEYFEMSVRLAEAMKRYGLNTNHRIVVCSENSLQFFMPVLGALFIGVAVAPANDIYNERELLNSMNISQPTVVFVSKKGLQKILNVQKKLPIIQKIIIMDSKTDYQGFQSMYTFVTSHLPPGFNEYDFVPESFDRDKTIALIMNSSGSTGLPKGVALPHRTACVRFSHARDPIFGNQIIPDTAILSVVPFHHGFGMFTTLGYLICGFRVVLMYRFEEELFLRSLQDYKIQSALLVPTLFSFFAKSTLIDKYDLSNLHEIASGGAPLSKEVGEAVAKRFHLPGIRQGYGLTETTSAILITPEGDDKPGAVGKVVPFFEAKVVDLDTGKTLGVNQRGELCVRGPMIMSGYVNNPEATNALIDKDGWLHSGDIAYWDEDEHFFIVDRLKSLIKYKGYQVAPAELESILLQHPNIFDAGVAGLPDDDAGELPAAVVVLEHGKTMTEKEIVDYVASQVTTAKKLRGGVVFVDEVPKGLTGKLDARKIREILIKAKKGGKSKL
Sequence of Nuclear receptor subfamily 1 group I member 3 (Homo sapiens) (Q14994 whole entry, looked up): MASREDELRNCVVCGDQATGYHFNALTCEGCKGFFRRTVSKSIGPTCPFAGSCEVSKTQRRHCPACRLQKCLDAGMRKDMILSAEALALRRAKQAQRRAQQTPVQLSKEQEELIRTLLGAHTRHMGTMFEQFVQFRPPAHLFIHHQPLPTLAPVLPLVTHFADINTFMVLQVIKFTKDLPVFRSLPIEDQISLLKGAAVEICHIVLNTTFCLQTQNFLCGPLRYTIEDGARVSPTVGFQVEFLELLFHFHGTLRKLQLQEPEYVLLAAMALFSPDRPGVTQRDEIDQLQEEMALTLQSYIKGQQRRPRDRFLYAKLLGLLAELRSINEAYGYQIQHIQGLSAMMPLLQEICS
Sequence of Thyrotropin receptor (Homo sapiens) (P16473 whole entry, looked up): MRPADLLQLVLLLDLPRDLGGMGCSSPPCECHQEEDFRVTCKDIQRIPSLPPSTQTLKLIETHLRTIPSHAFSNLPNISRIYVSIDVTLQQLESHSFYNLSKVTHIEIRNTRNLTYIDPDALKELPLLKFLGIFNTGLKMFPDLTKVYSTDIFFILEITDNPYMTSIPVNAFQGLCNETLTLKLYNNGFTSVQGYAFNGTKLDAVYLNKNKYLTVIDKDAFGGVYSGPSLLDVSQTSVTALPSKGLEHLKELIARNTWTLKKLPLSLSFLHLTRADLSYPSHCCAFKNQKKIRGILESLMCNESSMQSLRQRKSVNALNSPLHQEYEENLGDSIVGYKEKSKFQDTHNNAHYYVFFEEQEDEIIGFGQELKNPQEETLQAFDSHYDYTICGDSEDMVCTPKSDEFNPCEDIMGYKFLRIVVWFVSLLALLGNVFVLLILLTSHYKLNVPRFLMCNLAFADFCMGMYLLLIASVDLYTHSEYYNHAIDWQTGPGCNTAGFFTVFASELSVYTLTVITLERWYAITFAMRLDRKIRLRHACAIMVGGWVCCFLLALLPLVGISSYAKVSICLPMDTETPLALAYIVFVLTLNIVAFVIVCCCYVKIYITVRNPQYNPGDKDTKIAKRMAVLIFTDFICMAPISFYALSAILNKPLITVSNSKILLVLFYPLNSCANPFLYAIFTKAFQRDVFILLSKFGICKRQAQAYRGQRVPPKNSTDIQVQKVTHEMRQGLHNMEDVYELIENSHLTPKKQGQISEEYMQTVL

As for `Brc1c2ccccc2c(Br)c2ccccc12`, the activity change, negative = cytotoxicity in assay [1] was 0.822% [at 6.97 µM]; in [2] it was 11.4% [at 8.39 µM]; in [7] it was 6.42% [at 8.39 µM]. The activation in assay [3] was -1.37% [at 8.36 µM]; in assay [10], 2.94% [at 8.39 µM]; in [11] it was -2.14% [at 8.39 µM]. The viability change, negative = cytotoxic is -0.56% [at 8.39 µM] in [4], 3.16% [at 8.39 µM] in [6] and 6.16% [at 8.39 µM] in assay [9]. Besides, in assay [5], the activity change, negative = inhibition is 2.43% [at 10.5 µM]. Moreover, the activity, negative = inhibition in [8] was 22.1% [at 8.39 µM].
With `Clc1ccc(Cn2c(CN3CCCC3)nc3ccccc32)cc1`, the Potency entry in assay [1], in assay [2], in assay [3], in assay [5], in [6] and in assay [9] was “inactive” each time. Besides, the result in assay [12] was inactive. Also, the Potency in [8] and in assay [13] was 11.9 µM (active) throughout.
In the case of `COc1cc2nc(N3CCN(C(=O)C4COc5ccccc5O4)CC3)nc(N)c2cc1OC` (configuration not stated), the Potency entry in [1], in assay [2], in [3], in assay [5], in assay [6] and in assay [7] was “inactive” each time. Moreover, the Potency entry in assay [8], in assay [13] and in assay [11] was “inactive” in each case. In assay [4], the Potency was 29.8 µM (active).
Turning to `CCNc1cc(O)ccc1C`, the Potency entry in assay [1], in assay [2], in [3], in assay [4], in assay [5] and in [6] was “inactive” each time. In addition, the Potency entry in assay [7], in assay [8], in assay [9], in assay [14] and in assay [10] was “inactive” each time.
As for `CCCCCC[C@@H](O)C/C=C\CCCCCCCC(=O)OC`, the Potency entry in assay [1], in assay [2], in [15], in assay [4], in assay [5] and in assay [6] was “inactive” in each case. Moreover, the Potency entry in assay [7], in assay [9], in assay [14], in assay [10] and in assay [11] was “inactive” throughout.
Regarding `CCCCCCCCO[C@@H]1O[C@H](CO)[C@@H](O)[C@H](O)[C@H]1O`, the Potency result in [1], in assay [2], in assay [3], in assay [4], in assay [5] and in [6] was “inactive” throughout. Also, the Potency entry in assay [7], in [9] and in assay [11] was “inactive” throughout.
As for `CC(=O)c1cccc([N+](=O)[O-])c1`, the Potency entry in assay [1], in assay [2], in assay [4], in assay [5], in [6] and in assay [7] was “inactive” in each case. The Potency entry in [8], in assay [13] and in assay [9] was “inactive” in each case.
On to `CCOC(=O)c1cccnc1`, for which the Potency entry in assay [1], in [2], in assay [4], in [5], in assay [6] and in assay [7] was “inactive” throughout. In addition, the Potency result in [8], in assay [9] and in assay [11] was “inactive” throughout.
Turning to `CCc1c(C(=O)NN2CCCCC2)nn(-c2ccc(Cl)cc2Cl)c1-c1ccc(Br)cc1`, the Potency result in assay [1], in assay [2], in assay [3], in [5], in [6] and in assay [7] was “inactive” throughout. For the same molecule, the Potency result in assay [13], in assay [10] and in [11] was “inactive” throughout. Besides, the Potency in assay [8] is 21.7 µM (active); in assay [14], 4.86 µM (active).
For `O=C1OC(CN2CCOCC2)CN1/N=C/c1ccc([N+](=O)[O-])o1` (configuration not stated), the Potency result in assay [1], in assay [2], in [3], in assay [5], in assay [6] and in assay [7] was “inactive” throughout. The Potency result in assay [9] was “inactive”.
In the case of `OC[C@H]1O[C@@H](OCCc2ccc(O)cc2)[C@H](O)[C@@H](O)[C@@H]1O`, the Potency entry in [1], in [2], in assay [4], in assay [5], in assay [6] and in assay [7] was “inactive” throughout. For the same molecule, the Potency entry in assay [8], in assay [13], in assay [9] and in [10] was “inactive” in each case.
